High-throughput results from PubChem BioAssay.
Shown is part of a subset that was picked to be rich in hits.
Shiga toxin inh – blocks Shiga toxin action in Vero cells; AID 2315; Vero cells, Shiga toxin protein synthesis inhibition reporter; hit rate 9.2% among 290,000; inhibition, % at 38.7 µM; in the data active means inhibition mostly above about 28%, no sharp cut-off; inactive means mostly below about 43%; further: 0% is about no effect
SARS PLpro yeast-1 – SARS-CoV PLP inhibition in yeast; hit rate 0.19% among 330,000; S. cerevisiae expressing SARS-CoV PLpro, growth rescue; Potency, µM (series often up to 32.9 µM), inactives show at the top dose activity, positive = growth rescue, hits mostly activators; further: potency means the concentration at half of the fitted maximal effect; 0% is about no effect; nearly all actives have a fitted effect of over 55% in size
Cycloheximide cs – affects cycloheximide protein synthesis inhibition readout, counter-screen | cell reporter, cycloheximide protein synthesis inhibition counterscreen | max response, % | hit rate 12% among 300,000; in the data active means max response mostly above about 13%, no sharp cut-off; inactive means mostly below about 14%; further: read at 38.3 µM for the half of the compounds with a filed dose; 0% is about no effect
NS1 function inh – blocks influenza NS1 protein function. AID 2326. Potency, µM (top dose mostly 46.1 µM), without a hit: at the highest dose activity, positive = more growth. hit rate 0.4% among 270,000; further: potency means the concentration at half of the fitted maximal effect; actives are rising curves; nearly all actives have a fitted effect of over 50% in size
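Recovery from NS1-induced slow growth read by OD600 in budding yeast switched to galactose assay medium (pH 6.0, -URA) at 1:100 dilution. Compound 23 nl per well; the matching strain lacking NS1 serves as control.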
LmPK inh – blocks Leishmania mexicana pyruvate kinase activity | Q27686 | purified LmPK, Kinase-Glo ATP luminescence, 1 h | Potency, µM (doses to about 57.5 µM), for inactives: at the highest dose activity change, negative = inhibition, usual class: inhibitors | hit rate 0.37% among 290,000; active means well fitted curve in the direction sought with a large enough effect; inconclusive means small, poorly fitted or top-dose-only effect, or another doubt; inactive means no such curve, though single readings can be large; an effect the other way counts as inactive or inconclusive; further: potency means the concentration at half of the fitted maximal effect; on the % scale 0 is the no-effect control and ±100 the full control effect
Target sequence (Q27686 whole entry, looked up): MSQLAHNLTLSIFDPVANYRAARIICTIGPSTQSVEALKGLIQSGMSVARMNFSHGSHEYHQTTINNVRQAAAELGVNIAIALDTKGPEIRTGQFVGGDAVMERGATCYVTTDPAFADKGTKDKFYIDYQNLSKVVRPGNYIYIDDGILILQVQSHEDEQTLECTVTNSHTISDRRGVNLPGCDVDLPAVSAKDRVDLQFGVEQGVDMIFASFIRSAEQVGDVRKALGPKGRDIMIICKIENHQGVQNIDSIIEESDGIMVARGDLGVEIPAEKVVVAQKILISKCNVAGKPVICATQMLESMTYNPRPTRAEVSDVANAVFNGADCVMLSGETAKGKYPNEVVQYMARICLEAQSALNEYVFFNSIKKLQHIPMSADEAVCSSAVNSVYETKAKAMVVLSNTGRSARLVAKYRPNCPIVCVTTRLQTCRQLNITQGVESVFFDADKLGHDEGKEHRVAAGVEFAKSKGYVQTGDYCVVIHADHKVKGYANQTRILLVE
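Purified LmPK (0.1 nM) converted ADP (0.1 mM) to ATP with PEP (0.5 mM) in imidazole buffer pH 7.2 with KCl and MgCl2, 1 h at room temperature. ATP was read by Kinase-Glo luminescence; data normalized to uninhibited and no-enzyme controls.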
Tb PYK inh – inhibitors of Trypanosoma brucei pyruvate kinase. TbPYK enzyme, Kinase-Glo Plus ATP luminescence, 45 min. Potency, µM (top dose mostly 76.8 µM), inactives show at the highest dose activity, negative = inhibition, actives largely listed as inhibitors. hit rate 0.12% among 410,000. AID 624173; active means well fitted curve in the direction sought with a large enough effect; inconclusive means small, poorly fitted or top-dose-only effect, or another doubt; inactive means no such curve, though single readings can be large; an effect the other way counts as inactive or inconclusive; further: potency means the concentration at half of the fitted maximal effect; on the % scale 0 is the no-effect control and ±100 the full control effect; nearly all actives have a fitted effect of over 50% in size
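Enzyme and substrate buffer are dispensed first and compound is pin-transferred. ADP at 130 uM final then starts the reaction, which runs 45 min at room temperature. Detection reagent is added for 10 min before luminescence is imaged.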
SARS PLpro yeast-2 – Inhibits SARS-CoV PLP in yeast, hit validation | calls only | yeast expressing SARS-CoV PLpro, growth phenotype rescue | hit rate 19% among 1,000 | shares compounds with SARS PLpro yeast-1; call rule not given here
* marks the source's active call; other numbers are inactive results. Unless noted, the call rests on the fitted dose curve.

What do the screens show for `CSc1cccc(NC(=O)c2cc3c(COC(C)=O)cnc(C)c3oc2=O)c1`?
Tb PYK inh: -1%

How did COc1cc(CNCC(C)C)c(Br)cc1OCC(=O)NCc1ccccc1 do in these assays?
Shiga toxin inh: -12; SARS PLpro yeast-1: inconclusive; Cycloheximide cs: -3; NS1 function inh: -3%; LmPK inh: 6%; Tb PYK inh: -2%; SARS PLpro yeast-2: inactive

Results for CCOc1ccccc1CNC(=O)CN1C(=O)C2CCCCN2c2ccc(C(=O)N(C)C)cc21 (stereo unspecified) ?
Tb PYK inh: -2%

What do the screens show for `O=C(CCCC1=NS(=O)(=O)c2ccccc2N1)OCc1ccc(Cl)cc1`?
Shiga toxin inh: 22; SARS PLpro yeast-1: 0%; Cycloheximide cs: 2; NS1 function inh: -12%; LmPK inh: -1%; Tb PYK inh: -5%

Results for O=C(Nc1ccccc1Cl)c1cccc(COc2cc(Cl)ccc2Cl)c1 ?
Shiga toxin inh: 51*; SARS PLpro yeast-1: inconclusive; Cycloheximide cs: 42*; NS1 function inh: 0%; LmPK inh: -2%; Tb PYK inh: -4%; SARS PLpro yeast-2: inactive

Results for O=C(Nc1ccc(Br)cc1)c1cccn1-c1ncc(C(F)(F)F)cc1Cl ?
Shiga toxin inh: 21; SARS PLpro yeast-1: inconclusive; Cycloheximide cs: 12; NS1 function inh: -40%; LmPK inh: -1%; Tb PYK inh: -2%; SARS PLpro yeast-2: inactive

Results for O=C(COC(=O)c1ccc(S(=O)(=O)N2CCCCCC2)cc1)NCc1ccc(F)cc1 ?
SARS PLpro yeast-1: inconclusive; Tb PYK inh: -12%; SARS PLpro yeast-2: active

What do the screens show for `COc1cc(OC)cc(C(=O)N[C@H](C(=O)OCC(=O)Nc2cccc(F)c2)C(C)C)c1`?
Shiga toxin inh: -6; SARS PLpro yeast-1: 3.5µM*; Cycloheximide cs: -2; NS1 function inh: -46%; LmPK inh: -2%; Tb PYK inh: -11%; SARS PLpro yeast-2: inactive

What do the screens show for `Cc1ccc(CNC(=O)c2cn(C3CCCCC3)c(=O)c3c2c2ccccc2n3C)o1`?
Shiga toxin inh: -4; SARS PLpro yeast-1: inconclusive; Cycloheximide cs: -2; NS1 function inh: 15%; LmPK inh: 2%; Tb PYK inh: -15%; SARS PLpro yeast-2: active

Results for O=C(O)C[C@H](Nc1ccccc1)C(=O)O ?
NS1 function inh: -8%

What do the screens show for `CC(CC(=O)Nc1ccc(F)c([N+](=O)[O-])c1)c1ccccc1` (stereo unspecified)?
Shiga toxin inh: 9; SARS PLpro yeast-1: inconclusive; Cycloheximide cs: -2; NS1 function inh: -30%; LmPK inh: -2%; Tb PYK inh: -7%; SARS PLpro yeast-2: inactive

What do the screens show for `COc1cc(C2CC(=O)Nc3cc4c(cc32)OCCO4)cc(Br)c1OC` (stereo unspecified)?
Tb PYK inh: 1%

How did COc1cc(C)ccc1OCc1cc(C(=O)NCCN2CCCC(O)C2)no1 (stereo unspecified) do in these assays?
Shiga toxin inh: 5; SARS PLpro yeast-1: 3%; Cycloheximide cs: -2; NS1 function inh: 3%; LmPK inh: 6%; Tb PYK inh: 1%

What do the screens show for `Cc1ccc(N=C2C(=S)N(c3ccc(C)cc3)C(=N)N2/N=C/c2ccc(Cl)cc2)cc1`?
Shiga toxin inh: 74*; SARS PLpro yeast-1: 11µM*; Cycloheximide cs: 48*; NS1 function inh: 6%; LmPK inh: -1%; Tb PYK inh: -26%; SARS PLpro yeast-2: active

What do the screens show for `COc1ccc(C(Nc2ccccn2)c2oc(CO)cc(=O)c2O)cc1` (stereo unspecified)?
Shiga toxin inh: -14; SARS PLpro yeast-1: 11µM*; Cycloheximide cs: -2; NS1 function inh: 2%; LmPK inh: -5%; Tb PYK inh: inconclusive; SARS PLpro yeast-2: inactive

Results for Cc1cc(C)cc(NC(=S)Nc2ccccn2)c1 ?
Shiga toxin inh: active; SARS PLpro yeast-1: 3.2µM*; Cycloheximide cs: 21; NS1 function inh: -12%; LmPK inh: -1%; Tb PYK inh: -10%; SARS PLpro yeast-2: active

What do the screens show for `CCc1ccc(Oc2cc(C)nc(N)n2)cc1`?
Shiga toxin inh: 65*; SARS PLpro yeast-1: 16µM*; Cycloheximide cs: 26*; NS1 function inh: 9%; LmPK inh: -2%; Tb PYK inh: 6%; SARS PLpro yeast-2: inactive

What do the screens show for `Cc1cc(C)nc(SCc2ccc(C(=O)N/N=C/c3cccc(O)c3O)cc2)n1`?
Shiga toxin inh: -60; SARS PLpro yeast-1: 3.2µM*; Cycloheximide cs: 17*; NS1 function inh: -7%; LmPK inh: -3%; Tb PYK inh: 15%; SARS PLpro yeast-2: active

What do the screens show for `COc1ccccc1NC(=S)NNC(=O)c1cc(C)n(C)n1`?
Shiga toxin inh: 4; SARS PLpro yeast-1: inconclusive; Cycloheximide cs: 7; NS1 function inh: 0%; LmPK inh: -4%; Tb PYK inh: -14%; SARS PLpro yeast-2: inactive

What do the screens show for `Cc1ccc(C)c(/C=C/C(=O)c2ccccc(=O)c2O)c1`?
Shiga toxin inh: 52*; SARS PLpro yeast-1: 3.5µM*; Cycloheximide cs: 111*; NS1 function inh: -35%; LmPK inh: -2%; Tb PYK inh: 0%; SARS PLpro yeast-2: inactive

How did O=C(Nc1ccc(F)cc1F)NC1CCN(S(=O)(=O)c2ccc(F)cc2)CC1 do in these assays?
Shiga toxin inh: 4; SARS PLpro yeast-1: -1%; Cycloheximide cs: -3; LmPK inh: 8%; Tb PYK inh: 2%

What do the screens show for `COc1ccc(S(=O)(=O)N2CCN(c3ccccc3OC)CC2)cc1-c1noc(C)n1`?
Shiga toxin inh: -7; Cycloheximide cs: 8; Tb PYK inh: -17%

What do the screens show for `CNC(=S)N/N=C(\C)c1cccc([N+](=O)[O-])c1`?
Shiga toxin inh: -4; SARS PLpro yeast-1: 13µM*; Cycloheximide cs: -1; NS1 function inh: 7%; LmPK inh: 0%; Tb PYK inh: 5%; SARS PLpro yeast-2: inactive

Results for COc1cc(NC(=O)c2cccc([N+](=O)[O-])c2C)ccc1NC(=O)c1ccco1 ?
Shiga toxin inh: 72*; SARS PLpro yeast-1: 2.8µM*; Cycloheximide cs: 19*; NS1 function inh: 19%; LmPK inh: 2%; Tb PYK inh: -1%; SARS PLpro yeast-2: inactive

What do the screens show for `Nc1c(Cl)ncnc1N/N=C/c1ccc2ccccc2n1`?
Shiga toxin inh: 121*; Cycloheximide cs: 69*; NS1 function inh: -50%; LmPK inh: -10%; Tb PYK inh: -8%; SARS PLpro yeast-2: inactive

Results for CC(=O)Oc1ccc(-c2cccc(C(=O)OCC(=O)Nc3ccccc3Oc3ccccc3)c2)cc1 ?
Shiga toxin inh: -10; SARS PLpro yeast-1: inconclusive; Cycloheximide cs: 0; NS1 function inh: 4%; LmPK inh: -2%; Tb PYK inh: -14%; SARS PLpro yeast-2: active

Results for CCOC(=O)c1csc(NC(=O)CCSc2ccccc2)n1 ?
Shiga toxin inh: 16; SARS PLpro yeast-1: -2%; Cycloheximide cs: 7; LmPK inh: 13%; Tb PYK inh: 3%

What do the screens show for `O=C(CCNS(=O)(=O)c1ccccc1)NNC(=O)COc1ccc(Cl)cc1`?
SARS PLpro yeast-1: -14%; Tb PYK inh: 2%
